The values that follow come from PubChem BioAssay (NCI).

What all share (assay): NCI-60 one-dose screen, 48 h (100 = growth as untreated, 0 = no growth, -100 = all killed)
Assay [1] deals with SR leukemia. The conditions noted are these: 10 µM unless noted.
For assay [2], the system named is RPMI-8226 leukemia. As to conditions: 10 µM.
For assay [3], the system named is OVCAR-8 ovarian. The conditions noted are these: 10 µM unless noted.
In assay [4] the test system is OVCAR-5 ovarian. The conditions noted are these: 10 µM unless noted.
The test system of assay [5] is IGROV1 ovarian. The conditions noted are these: 10 µM unless noted.
Assay [6] concerns OVCAR-3 ovarian. As to conditions: 10 µM unless noted.
In assay [7] the test system is HS 578T breast. As to conditions: 10 µM unless noted.
Assay [8] relates to NCI/ADR-RES ovarian. As to conditions: 10 µM unless noted.
In assay [9] the test system is SK-OV-3 ovarian. As to conditions: 10 µM.
For assay [10], the system named is OVCAR-4 ovarian. As to conditions: 10 µM unless noted.

About 83,000 compounds went through this panel and 20% of them were active in at least one assay; those are over-represented in the sample as a whole.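 Step 1: grow cells in 96-well plates. Step 2: add test compound at a single concentration. Step 3: incubate 48 h. Step 4: record percent growth.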 A number with no mark means an inactive call. Activity calls are given as the source filed them. The calls were made as follows: active = growth percent below 10; inactive = the rest.

Regarding `O=c1oc2ccccc2cc1-c1csc(N/N=C/c2cc3ccccc3nc2Cl)n1`, the growth in [1] was 129%; in [2] it was 108%; in assay [3], 103%; in [4], 98.6%; in [5], 93.3%; in assay [6] it was 108%. The growth in assay [7] was 107%; in assay [8] it was 99.7%.
Take `CCCCCCCCCCCCCCn1c2ccccc2c2c3c(c4c5cc(OC)ccc5oc4c21)C(=O)NC3=O`: the growth in [1] was 114%; in assay [2], 112%; in assay [3], 103%; in [4], 100%; in assay [5], 106%; in assay [6], 110%. Besides, the values for the growth in assay [7] and in assay [8] were 95.6% and 107%, respectively.
For `Clc1ccccc1Nc1ccc2nnc(-c3ccncc3)n2n1`, the growth in assay [1] was 38.6%; in [2], 96.2%; in assay [3] it was 101%; in assay [4] it was 106%; in assay [9], 121%; in assay [6] it was 110%. Besides, the figures for the growth in assay [7] and in assay [8] were 99.6% and 105%, respectively.
`COC(=O)c1ccc(C(=O)Nc2ccccc2N)cc1`: the growth was 67.1% in assay [1]; 56.9% in assay [3]; 53.4% in assay [4]; 96.2% in assay [10]; 92.6% in assay [9]; 74.7% in assay [5]. Moreover, the growth in assay [6] is 87.5%; in assay [7], 75%; in assay [8] it was 53.1%.
As for `Cn1c(=O)c2c(-c3ccccc3F)n(-c3ccc4c(c3)OCO4)cc2n(C)c1=O`, the growth in assay [1] is 68.1%; in assay [3] it was 99.1%; in [4], 98.6%; in assay [10] it was 104%; in assay [9] it was 110%; in assay [5], 101%. For the same compound, the results for the growth in [6], in assay [7] and in assay [8] were 114%, 88.2% and 95.8%, respectively.
`COc1cccc(Nc2nc(NCCO)c3ccccc3n2)c1`: the growth was 47.1% in [1]; 13.7% in assay [2]; 81.9% in assay [3]; 101% in [4]; 102% in [9]; 61.5% in [6]. The figures for the growth in assay [7] and in [8] were 62.4% and 63.9%, respectively.
As for `CC(=O)OC[C@]1(C)C=C2C(=O)[C@](C)(O)C3(CC3)C(C)=C2[C@H]1OC(C)=O`, the growth in assay [1] was 62.8%; in [2], 84.1%; in assay [3] it was 75.9%; in assay [4], 91.3%; in [5], 91.1%; in [6], 94.9%. Besides, the growth was 96% in assay [7] and 75% in [8].
On to `COC(=O)c1c2c(c(C)[n+]([O-])c1C)C(=O)C=C(NCc1ccc(F)cc1)C2=O`, for which the growth is 2.14% (active) in [1]; -20.9% (active) in assay [2]; 2.54% (active) in assay [3]; -68.8% (active) in assay [4]; -59.4% (active) in assay [5]; -35.9% (active) in assay [6]. The growth in [7] is -16.6% (active); in assay [8], -16.7% (active).
In the case of `O=c1oc2ccccc2cc1-c1csc(N=Nc2c(O)[nH]c3ccc(Br)cc23)n1`, the growth in assay [1] was 114%; in assay [2], 109%; in assay [3], 102%; in assay [4], 97.6%; in [5], 99.8%; in assay [6], 108%. For the same compound, the growth is 93.3% in [7] and 103% in assay [8].
As to `Oc1ccc(Cl)cc1CNc1nc2ccccc2[nH]1`, the growth in [1] was -31.7% (active); in assay [2], -21.2% (active); in assay [3], 42.8%; in [4], 98.9%; in [9] it was 87.1%; in assay [6], -73.8% (active). Further, the growth in [7] is 89%; in assay [8], 38.6%.
In the case of `O=C(O)c1ccccc1Oc1cc(-c2ccco2)nc(OCCBr)n1`, the growth is 102% in [1]; 123% in [2]; 103% in assay [3]; 98.5% in assay [10]; 103% in assay [9]; 106% in [5]. In addition, the growth in [6] was 105%; in [7], 98.1%.
On to `O=C1c2c(c3c4cc(Br)ccc4[nH]c3c3ccc4ccccc4c23)C(=O)N1O`, for which the growth in assay [1] is 33.9%; in assay [2], 58.9%; in assay [3], 84.1%; in assay [4], 111%; in assay [5], 70.2%; in assay [6] it was 107%. In addition, the growth is 117% in [7] and 98.1% in assay [8].
Turning to `O=C(NCc1ccco1)C1CCN(S(=O)(=O)c2ccc(Cl)cc2)CC1`, the growth in [1] was 19.5%; in [2] it was -24.6% (active); in assay [3], 80.4%; in assay [4], 103%; in assay [9], 94.5%; in [7] it was 68.9%. The growth in assay [8] is 66.6%.
For the compound `COc1ccc(-c2c(-c3cc4c(c(OC)c3OC)OCO4)noc2N)cc1`, the growth is 10.9% in assay [1]; 17.3% in [2]; 32.1% in assay [3]; 55% in assay [10]; 16.2% in assay [9]; 46.3% in assay [5]. Moreover, the growth was -38.1% (active) in [6], 16% in assay [7] and 2.53% (active) in assay [8].
As to `Cc1oc2c(c1C(=O)N1CC[C@@H](N)C1)C(=O)c1c(c(O)c3ccccc3c1O)C2=O`, the growth in assay [1] is 1.4% (active); in [2], 12.4%; in assay [3], 12.9%; in [4], 85.3%; in assay [9], 35.3%; in assay [6], 3.52% (active). The growth in assay [7] is 34.3%; in assay [8], 8.79% (active).
`FC(F)(F)c1ccc2c(c1)n1cnnc1c1nncn21`: the growth in assay [1] was 84.1%; in assay [2] it was 95.2%; in assay [4] it was 110%; in assay [10], 111%; in assay [9] it was 109%; in [5] it was 119%. Also, the growth is 117% in [6] and 113% in assay [8].
